Assay results from PubChem BioAssay (NCATS).
Records with an inconclusive call do not appear. Calls of active or inactive are those of the source. The call rests on the fitted dose curve; in most records, active means well fitted cell-killing curve with a large enough effect; inconclusive means small, poorly fitted or top-dose-only effect, or effect the other way; inactive means no such curve, though single readings can be large or run the other way.

Assay: Quantitative High-Throughput drug screen in 47 multiple myeloma cell lines against the NCATS MIPE library collection: Karpas25_ECACC cell viability assay (AID 1918968; further: nearly all actives have a fitted effect of over 35% in size)
Conditions: Karpas25 myeloma viability, CellTiter-Glo ATP, 48 h; series mostly up to 45.8 µM
From the text: PI: Beverly A. Mock Ph.D.
Laboratory of Cancer Biology and Genetics,
Center for Cancer Research, National Cancer Institute,
National Institute of Health, Bethesda, Maryland
Drug resistance and disease progression are common in multiple myeloma (MM) patients, underscoring the need for new therapeutic combinations. […] We hypothesized that effective combinations would reduce MYC expression and enhance p16 activity. […] These preclinical data identify potentially useful drug combinations for evaluation in drug-resistant MM and reveal potential mechanisms of combined drug sensitivity.
Described herein is the primary MIPE qHTS used to cherrypick compounds. Validated compounds were then further tested for potential synergistic activiy.
[1] Peat TJ, Gaikwad SM, Dubois W, Gyabaah-Kessie N, Zhang S, Gorjifard S, Phyo Z, Andres M, Hughitt VK, Simpson RM, Miller MA, Girvin AT, Taylor A, Williams D, D'Antonio N, Zhang Y, Rajagopalan A, Flietner E, Wilson K, Zhang X, Shinn P, Klumpp-Thomas C, McKnight C, Itkin Z, Chen L, Kazandijian D, Zhang J, Michalowski AM, Simmons JK, Keats J, Thomas CJ, Mock BA. Drug combinations identified by high-throughput screening promote cell cycle transition and upregulate Smad pathways in myeloma. Cancer Lett. 2023 Aug 1;568:216284. doi: 10.1016/j.canlet.2023.216284. Epub 2023 Jun 24. PMID: 37356470; PMCID: PMC10408729.
SEQUENCE No. (e.g., 1, 2, 3, etc.); […] (e.g., Cells, Incubation, Reagent, etc.); VALUE and DESCRIPTION.
1; Cells; 5 uL; white, solid bottom 1536-well Greiner assay plate.
2; Compounds; 23 nL; Kalypsis pin tool (Wako USA) equipped with a 1536-well pin head to transfer to the assay plates.
3; Incubation; 48 hours; 37C incubation.
4; Reagent;5uL; CellTiter Glo (Promega).
5; Detector; 425V; Luminescence; Viewlux PerkinElmer.
NOTES (numbers refer to Sequence numbers above)
1. The cell-based screening methods employed in this study were like those previously published. Briefly, the corresponding myeloma cell lines were screened in 1,536-well plates with 500 cells, 5-uL per well for inhibition of cell viability (assessed by measuring ATP levels with CellTiterGlo).
2. NCATS MIPE 4.0 library of approved and investigational drugs were added using the Kalypsis pin tool. Wells treated with DMSO only for 100% viability and media only wells for 0% viability were used as controls.
3. The assay plates were covered and incubated for 48 hours in a 37C, 5% CO2 incubator with controlled humidity.
4. After 48 hours, CellTilter-GloTM luminescent substrate mix (Promega) reagent was added to the assay plate and plates we incubated for 5 min at room temperature.
5. Signal was measured as median relative luminescence units on a ViewLux (PerkinElmer) multiplate reader.
[1] Heske CM, Davis MI, Baumgart JT, Wilson K, Gormally MV, Chen L, Zhang X, Ceribelli M, Duveau DY, Guha R, Ferrer M, Arnaldez FI, Ji J, Tran HL, Zhang Y, Mendoza A, Helman LJ, Thomas CJ. Matrix Screen Identifies Synergistic Combination of PARP Inhibitors and Nicotinamide Phosphoribosyltransferase (NAMPT) Inhibitors in Ewing Sarcoma. Clin Cancer Res. 2017 Dec 1;23(23):7301-7311. doi: 10.1158/1078-0432.CCR-17-1121. Epub 2017 Sep 12. PMID: 28899971; PMCID: PMC6636827.
Potency means the concentration at half of the fitted maximal effect.

| Structure (SMILES) | Potency |
| --- | --- |
| C[C@]12CC[C@@H]3c4ccc(O)cc4C[C@@H](CCCCCCCCCS(=O)CCCC(F)(F)C(F)(F)F)[C@H]3[C@H]1CC[C@H]2O (stereo not given in full) | inactive |
| CO[C@H]1C=CO[C@@]2(C)Oc3c(C)c(O)c4c(O)c(c5c(c4c3C2=O)NC2(CCN(CC(C)C)CC2)N=5)=NC(=O)C(C)=CC=C[C@H](C)[C@H](O)[C@@H](C)[C@@H](O)[C@@H](C)[C@H](OC(C)=O)[C@H]1C | 16.6 µM (active) |
| CC(C)C[C@H](CC(=O)O)C(=O)N[C@@H](Cc1c[nH]c2ccccc12)C(=O)N[C@@H](C)c1ccccc1 | inactive |
| CC(C)C(C)C=CC(C)C1CCC2C3=CC=C4CC(O)CCC4(C)C3CCC21C (stereo not given) | inactive |
| O=C(OCC#CCSc1nnc(-c2cccc3ccccc23)o1)c1cc2ccccc2s1 | inactive |
| CC(=O)Nc1ccc([C@H](C)C(=O)Nc2ncc(C(C)C)s2)cc1 | 1.05 µM (active) |
| CC(=Cc1ccccc1)C=C1SC(=S)N(CC(=O)O)C1=O | inactive |
| CN1C[C@H]2c3ccccc3Oc3ccc(Cl)cc3[C@@H]2C1 | inactive |
| Cn1c(N2CCCCS2(=O)=O)nc(C(=O)NCc2ccc(F)cc2)c(O)c1=O | 20.9 µM (active) |
| O=C1NC(=O)C(=Cc2ccc3nccnc3c2)S1 | 5.75 µM (active) |
| CC(=O)O[C@]1(C(C)=O)CC[C@@H]2[C@@H]3C[C@H](C)C4=CC(=O)CC[C@]4(C)[C@H]3CC[C@@]21C | 18.7 µM (active) |
| O=C1NC(=O)C(=Cc2ccc3c(c2)OC(F)(F)O3)S1 | 18.7 µM (active) |
| O=C(NCc1ccccc1)c1csc(Nc2ccncn2)n1 | 10.5 µM (active) |
| CCN(CC)CCOc1ccc(C(=C(Cl)c2ccccc2)c2ccccc2)cc1 | inactive |
| CCn1cc(C(=O)O)c(=O)c2ccc(C)nc21 | inactive |
| C[C@H](NC(=O)C(=O)Nc1ccccc1C(C)(C)C)C(=O)N[C@@H](CC(=O)O)C(=O)COc1c(F)c(F)cc(F)c1F | 20.9 µM (active) |
| COc1ccc(-c2oc3c(CC=C(C)C)c(OC4O[C@H](CO)[C@@H](O)[C@H](O)[C@@H]4O)cc(O)c3c(=O)c2OC2O[C@@H](C)[C@H](O)[C@@H](O)[C@@H]2O)cc1 (stereo not given in full) | 20.9 µM (active) |
| C=C1C(=O)OC(CCCCCCCC)C1C(=O)O (stereo not given) | 26.4 µM (active) |
| CN1[C@@H]2CCC[C@@H]1CC(NC(=O)c1nn(C)c3ccccc13)C2 (stereo not given in full) | inactive |
| CCS(=O)(=O)N1CC(CC#N)(n2cc(-c3ncnc4[nH]ccc34)cn2)C1 | inactive |

| Structure (SMILES) | Potency |
| --- | --- |
| Cc1c(O)cccc1C(=O)N[C@@H](CSc1ccccc1)[C@H](O)CN1C[C@H]2CCCC[C@@H]2C[C@@H]1C(=O)NC(C)(C)C | 14.8 µM (active) |
| COCCOc1nc(-c2ccc(Cl)c(Cl)c2)n(-c2ccc(NC(=O)CCl)cc2)n1 | 5.26 µM (active) |
| C=C1C(=O)[C@@]23C(CC[C@@H]1[C@H]2O)[C@@]12CO[C@]3(O)[C@@H](O)[C@@H]1C(C)(C)CC[C@@H]2O (stereo not given in full) | 2.35 µM (active) |
| C[C@H](NC(=O)c1sccc1OCc1ccc(Cl)cc1)c1ccccc1 | 16.6 µM (active) |
| O=C(O)[C@H]1O[C@H](Oc2cc3oc(-c4ccccc4)cc(=O)c3c(O)c2O)[C@H](O)[C@@H](O)[C@H]1O | inactive |
| CS(=O)c1ccc(-c2nc(-c3ccc(F)cc3)c(-c3ccncc3)[nH]2)cc1 (stereo not given) | 8.55 µM (active) |
| NC1CCC(Nc2nc(Nc3ccc(C(=O)N4CCCCC4)cc3)c3ncn(-c4cccc(F)c4)c3n2)CC1 (stereo not given) | inactive |
| Cc1ccc(F)c(NC(=O)Nc2ccc(-c3cccc4[nH]nc(N)c34)cc2)c1 | 26.4 µM (active) |
| CCCCCN(C)CCC(O)(P(=O)(O)O)P(=O)(O)O | inactive |
| CN1CCN(CCOc2cc(OC3CCOCC3)c3c(Nc4c(Cl)ccc5c4OCO5)ncnc3c2)CC1 | 16.6 µM (active) |
| O=c1c(-c2ccc(O)cc2)coc2cc(O)ccc12 | inactive |
| Cc1[nH]c(C=C2C(=O)Nc3ccc(S(=O)(=O)Cc4c(Cl)cccc4Cl)cc32)c(C)c1C(=O)N1CCC[C@H]1CN1CCCC1 | 2.96 µM (active) |
| CNC1CCC(N(Cc2cccc(-c3ccncc3)c2)C(=O)c2sc3c(F)ccc(F)c3c2Cl)CC1 (stereo not given) | 11.8 µM (active) |
| O=C1C[C@@H](c2ccc(O)cc2)Oc2cc(O)cc(O)c21 | inactive |
| COCCOC(=O)C1=C(C)NC2=C(C(=O)CC(c3ccccc3OC)C2)C1c1cccc(O)c1 (stereo not given) | 13.2 µM (active) |
| CC=CCC=CCCC(=O)[C@H]1O[C@@H]1C(N)=O | 18.7 µM (active) |
| Cc1nnc(C(C)C)n1C1C[C@H]2CC[C@@H](C1)N2CC[C@H](NC(=O)C1CCC(F)(F)CC1)c1ccccc1 (stereo not given in full) | 18.7 µM (active) |
| O=C(O)c1c(Cl)c(Cl)c(Cl)c(Cl)c1-c1c2cc(I)c(=O)c(I)c-2oc2c(I)c(O)c(I)cc12 | 7.43 µM (active) |
| NC(=O)c1cccc(-c2cc(Nc3ccc(OC(F)(F)F)cc3)ncn2)c1 | 8.33 µM (active) |
| O=c1ccn([C@@H]2O[C@H](CO)[C@H](O)[C@H]2O)c(=O)[nH]1 | inactive |
